Test results: PubChem BioAssay (NCATS)
Records with an inconclusive call do not appear. Active and inactive are the calls of the source. Unless noted, calls follow the shape of the full dose curve.

Key:
[1] = qHTS for Inhibitors of the Functional Ribonucleoprotein Complex (vRNP) of Lassa (LASV) Arenavirus: LASV Primary Screen - GLuc reporter signal (AID 1347082; calls by dose curve; tested in HEK293 reporter line; also: % is scaled to controls: 0 for no effect and ±100 for the full control effect; nearly all actives have a fitted effect of over 60% in size)
[2] = qHTS for Inhibitors of the Functional Ribonucleoprotein Complex (vRNP) of Lassa (LASV) Arenavirus: Viability assay - alamar blue signal for LASV Primary Screen (AID 1347083; calls by dose curve; tested in HEK293 reporter line; also: % is scaled to controls: 0 for no effect and ±100 for the full control effect; nearly all actives have a fitted effect of over 80% in size)
[3] = qHTS for Inhibitors of the Functional Ribonucleoprotein Complex (vRNP) of Lymphocytic Choriomeningitis Arenaviruses (LCMV): Viability assay - alamar blue signal for LCMV Primary Screen (AID 1347085; calls by dose curve; tested in HEK293 reporter line; also: % is scaled to controls: 0 for no effect and ±100 for the full control effect; nearly all actives have a fitted effect of over 80% in size)
[4] = target: Nucleoprotein (Lymphocytic choriomeningitis virus (strain Armstrong)) (UniProt P09992); assay: qHTS for Inhibitors of the Functional Ribonucleoprotein Complex (vRNP) of Lymphocytic Choriomeningitis Arenaviruses (LCMV): LCMV Primary Screen - GLuc reporter signal (AID 1347086); also: % is scaled to controls: 0 for no effect and ±100 for the full control effect; nearly all actives have a fitted effect of over 70% in size
[5] = Confirmatory qHTS to identify inhibitors of SARS-CoV-2 cell entry (AID 1645844); also: % is scaled to controls: 0 for no effect and ±100 for the full control effect; nearly all actives have a fitted effect of over 45% in size
Outline: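 HEK293-ACE2, overnight seeding; cpd 1 h, 37C/5% CO2; + SARS-CoV-2-S MLV PP (Wuhan-Hu-1, ΔC19); 48 h; Bright-Glo luminescence. Data normalised to S PP and bald PP wells.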

[6] = Cytotoxicity counterscreen for inhibitors of SARS-CoV-2 cell entry (AID 1645845); also: nearly all actives have a fitted effect of over 50% in size
Outline: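 Counterscreen run in the same HEK293-ACE2 line as the pseudotyped-particle entry assay, without particles. Viability after 48 h at 37 C was read as ATP luminescence, scaled between cell-containing and cell-free wells.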

[7] = Primary qHTS to identify inhibitors of SARS-CoV-2 cell entry (AID 1645846); settings: activity change, negative = inhibition: at 57.1 µM (top of the series) unless noted; also: nearly all actives have a fitted effect of over 45% in size
Outline: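 Entry measured by luciferase signal 48 h after adding SARS-CoV-2-S pseudotyped MLV particles to HEK293-ACE2 cells preincubated 1 h with compounds. Normalisation: bald particles and spike particles.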

[8] = VSVG counterscreen qHTS to identify inhibitors of SARS-CoV-2 cell entry (AID 1645847); also: % is scaled to controls: 0 for no effect and ±100 for the full control effect; nearly all actives have a fitted effect of over 65% in size
Outline: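 Luminescence read after 48 h infection at 37 C with VSV-G-pseudotyped MLV particles, following 1 h compound exposure of Expi293F cells stably expressing human ACE2; scaled between bald particle and VSV-G particle wells.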

[9] = target: Alpha-galactosidase (Coffea arabica) (UniProt Q42656); assay: Counterscreen for Glucocerebrosidase Inhibitors: qHTS Assay for Coffee Bean alpha-Galactosidase at pH 4.5 (AID 957; active = well fitted curve in the direction sought with a large enough effect; an effect the other way counts as inactive or inconclusive;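 also: plate controls were enzyme alone for no effect and no enzyme for full effect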)
Outline: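 Enzyme is added first (2 nM final), then compounds titrated from 0.7 nM to 77 uM, then 80 uM 4-methylumbelliferyl alpha-D-galactopyranoside; after 20 min at room temperature a pH 10 NaOH/glycine stop precedes fluorescence reading at 365/440 nm.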

[10] = target: Alpha-galactosidase (Coffea arabica) (UniProt Q42656); assay: Counterscreen for Glucocerebrosidase Inhibitors: qHTS Assay for Coffee Bean alpha-Galactosidase at pH 5.9 (AID 998; active = well fitted curve in the direction sought with a large enough effect; an effect the other way counts as inactive or inconclusive;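 also: plate controls were uninhibited enzyme for no effect and no-enzyme basal signal for full effect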)
Outline: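 Enzyme 2 nM + cpd (0.7 nM–77 uM titration) + 4-MU-alpha-Gal 80 uM, pH 5.9 citrate/Tween-20, RT 20 min, NaOH/glycine stop pH 10, fluor 365/440. Normalized to no-enzyme and full-activity controls; Hill-fit AC50.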

[11] = qHTS Assay for Lipid Storage Modulators (AID 1519); settings: Drosophila S3 cells, BODIPY lipid droplet/cell ratio, laser cytometry, cells loaded with oleic acid; as to activity change, negative = inhibition: % is scaled to controls: 0 for no effect and ±100 for the full control effect
Outline: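 Cells seeded at 5,000 per well were treated with compounds over a concentration series and loaded with oleic acid (400 uM, as added). Lipid droplet fluorescence (488 nm excitation, 500-530 nm channel) was read by laser-scanning cytometry and normalized to 20 uM Triacsin C.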

[12] = Inducers of the Endoplasmic Reticulum Stress Response (ERSR) in human glioma: Validation (AID 504836; active = well fitted curve in the direction sought with a large enough effect; an effect the other way counts as inactive or inconclusive; also: 0% is about no effect)
Outline: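 Stably transfected U87-MG glioma cells carrying a GRP78-based luciferase sensor; 16 h compound incubation. Luminescence end-point read 10 min after Bright-Glo addition at room temperature.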

Chain of Nucleoprotein (Lymphocytic choriomeningitis virus (strain Armstrong)) (P09992 whole entry, looked up): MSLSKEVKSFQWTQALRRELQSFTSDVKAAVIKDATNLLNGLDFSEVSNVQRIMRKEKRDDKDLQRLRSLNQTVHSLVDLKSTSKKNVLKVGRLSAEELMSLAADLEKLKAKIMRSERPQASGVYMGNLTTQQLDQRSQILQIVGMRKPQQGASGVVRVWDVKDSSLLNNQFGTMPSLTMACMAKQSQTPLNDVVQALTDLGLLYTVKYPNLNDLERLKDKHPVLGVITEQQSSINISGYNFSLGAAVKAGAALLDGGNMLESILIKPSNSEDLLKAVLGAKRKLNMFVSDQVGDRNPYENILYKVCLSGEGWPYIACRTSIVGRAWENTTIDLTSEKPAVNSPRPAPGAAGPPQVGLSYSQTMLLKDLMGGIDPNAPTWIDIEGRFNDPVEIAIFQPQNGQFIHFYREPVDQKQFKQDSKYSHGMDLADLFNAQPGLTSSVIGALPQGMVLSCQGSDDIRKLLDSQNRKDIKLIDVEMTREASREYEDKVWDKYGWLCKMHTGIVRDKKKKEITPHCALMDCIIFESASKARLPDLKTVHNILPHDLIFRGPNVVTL
Chain of Alpha-galactosidase (Coffea arabica) (Q42656 whole entry, looked up): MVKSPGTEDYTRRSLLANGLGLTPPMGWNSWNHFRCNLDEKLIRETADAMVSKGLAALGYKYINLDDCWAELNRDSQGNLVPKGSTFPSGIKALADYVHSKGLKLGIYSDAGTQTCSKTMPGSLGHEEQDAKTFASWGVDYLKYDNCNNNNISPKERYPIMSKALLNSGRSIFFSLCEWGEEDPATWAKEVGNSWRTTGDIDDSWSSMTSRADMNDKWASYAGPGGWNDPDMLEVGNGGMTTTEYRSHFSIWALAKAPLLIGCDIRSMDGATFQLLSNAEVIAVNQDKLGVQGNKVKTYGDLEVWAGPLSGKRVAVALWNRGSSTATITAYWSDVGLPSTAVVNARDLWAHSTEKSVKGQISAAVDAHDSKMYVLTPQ

O=C(NCCCCN1CCOCC1)c1cc2ccccc2o1
inactive: Potency [1] | Potency [2] | Potency [3] | Potency [4] | Potency [5] | Potency [6] | Potency [7] | Potency [8]

CNCC[C@H](Oc1ccc(C(F)(F)F)cc1)c1ccccc1
inactive: outcome [9] | outcome [10] | activity change, negative = inhibition ([11]; at 25.7 µM (top of the series)) -1.04% | outcome [12] | Potency [1] | Potency [2] | Potency [3] | Potency [4]
11.3%: max response ([11]; measured here: cell count channel max response)
10.4%: max response ([11]; measured here: lipid channel max response)

C[C@H](c1ccc(F)cc1CCCC(=O)O)N(c1cc(F)ccc1F)S(=O)(=O)c1ccc(Cl)cc1
inactive: Potency [1] | Potency [2] | Potency [3] | Potency [4] | Potency [6]
